Only some compounds are listed: those with a hit (about 2.7% of all), similar ones and a draw of the others.
KDM5B inh: inhibitors of human KDM5B histone demethylase; AID 1347165; KDM5B demethylase, FDH-coupled NADH fluorescence (FDH is formaldehyde dehydrogenase); 220,000 compounds, 2.6% hits; Q9UGL1; Potency, µM (doses to about 57.7 µM), most hits filed as inhibitors; active = well fitted inhibition curve with a large enough effect; inconclusive = small, poorly fitted or top-dose-only effect; inactive = no such curve, though single readings can be large or run the other way; note: potency is the fitted concentration of half-maximal effect; 0% is about no effect; nearly all actives have a fitted effect of over 70% in size
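Here, H3K4me3 peptide (12.5 µM in substrate mix) is demethylated by KDM5BΔAP, 200 nM final, after 10 min compound exposure. Formaldehyde product is coupled through FDH (0.25 U/mL in mix) to NADH fluorescence; 30-min ΔRFU feeds dose-response curves.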
IP6K1 inhibitor: IP6K1 kinase inhibition. Q92551. IP6K1 kinase, ADP-Glo luminescence, 2 h; active compounds read low. activity change, % (series mostly up to about 58 µM). 140,000 compounds, 0.81% hits. AID 1645851; in the data active = activity change below about -25%; note: % is set by controls: 0 for no effect and ±100 for the full control effect
Target sequence (Q92551 whole entry, looked up): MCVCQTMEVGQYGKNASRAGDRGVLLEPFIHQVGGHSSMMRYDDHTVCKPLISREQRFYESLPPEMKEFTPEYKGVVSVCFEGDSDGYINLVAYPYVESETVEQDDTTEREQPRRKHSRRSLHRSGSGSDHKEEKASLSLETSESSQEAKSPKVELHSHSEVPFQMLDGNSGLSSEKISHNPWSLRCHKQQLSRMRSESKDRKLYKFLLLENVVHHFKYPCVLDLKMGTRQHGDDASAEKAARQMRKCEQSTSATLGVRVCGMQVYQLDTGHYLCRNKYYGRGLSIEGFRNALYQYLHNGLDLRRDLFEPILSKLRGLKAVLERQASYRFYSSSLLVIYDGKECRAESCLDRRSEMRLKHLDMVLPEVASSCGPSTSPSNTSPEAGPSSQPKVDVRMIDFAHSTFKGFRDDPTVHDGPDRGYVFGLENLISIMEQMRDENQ
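ADP-Glo luminescence measures ADP made by human IP6K1 during a 2 h RT reaction with ATP/IP6 (mix at 1.3 mM/130 uM); top library doses 57.5 and 19.1 uM final.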
An asterisk follows results filed as active; i = inactive; ? = inconclusive; · = no result given; ! = not confirmed by another sample.

SMILES	KDM5B inh	IP6K1 inhibitor
CC(C)CNC(=O)c1cn2cc(-c3ccc(F)cc3)sc2n1	·	1
CCCOc1nccnc1NC1CCN(C(=O)C2CCCO2)CC1 (stereo unspecified)	25µM*	4
CN(C)C(=O)N1CCCn2nc(CNC(=O)c3ccc4[nH]ccc4c3)cc2C1	?	24
O=C(CCc1cc2n(n1)CCCNC2)N1CCCC(c2nnc3ccccn23)C1 (stereo unspecified)	11µM*	1
Cc1cc(C)c(C(=O)N[C@H](C2CCNCC2)C2CC(O)C2)c(C)c1 (stereo partly specified)	i	27
Cc1nn(-c2ccccc2)c(Oc2ccccc2F)c1CCC(=O)NCc1ccco1	?	-9
O=C(NCCCN1CCOCC1)c1cccnc1N1CC2CC(C1)[C@H]1CCCC(=O)N1C2 (stereo partly specified)	28µM*	4
CC(=O)Nc1ccc(C(=O)NC[C@@H]2C=C(C)[C@H](Cc3nnc(-c4ccccc4F)o3)C[C@H]2C(C)C)cc1	i	-11
O=C(CC1C(=O)N(CCc2ccccc2)c2nc3ccccc3n21)Nc1ccc(F)c(F)c1 (stereo unspecified)	i	·
O=C(NC1CC1)c1nc(-c2cccc(C(F)(F)F)c2)c2cnccn12	i	1
Cn1ncc2c(C(=O)NCCc3ccc(Cl)cc3)cc(-c3ccc(Cl)cc3)nc21	?	2
O=C(NCc1cccnc1)c1nc(-c2cccc(F)c2)c2cnccn12	22µM*	4
COCc1ncc(C)n1CCNC(=O)c1cc(-c2ccccc2C)n[nH]1	i	1
CC(C)(C)CN1Cc2cc3c(cc2N(CC(O)COc2ccccc2)CCC1=O)OCO3 (stereo unspecified)	·	10
CC(=O)Nc1ccc(CN2CCC[C@H]2c2nc(-c3ccnc(N4CCC(C(N)=O)CC4)c3)no2)cc1	32µM*	13
Cc1ccc(C(=O)NCc2nnc3ccc(-c4ccccc4)nn23)s1	?	15
CS(=O)(=O)N1CCN(Cc2nc3ccsc3c(=O)[nH]2)CC1	i	·
Cc1ccc(-c2ccc3nnc(CNC(=O)COc4ccccc4)n3n2)cc1C	28µM*	-5
CN(C)CC(=O)N1CCC2(C1)CN(C)c1ccc(C(=O)NCc3ccccc3)cc12 (stereo unspecified)	35µM*	7
COc1cccc(-c2nc(-c3nnn4c3COC(c3ccccc3Cl)C4)no2)c1OC (stereo unspecified)	14µM*	11
O=C(NCc1nnc2ccc(-c3ccc(Cl)cc3)nn12)c1ccc(Cl)s1	5µM*	8
C[C@@]1(O)CCN(Cc2ccc3c4c(cccc24)C(=O)OC3)C[C@@H]1O	28µM*	5
CCNc1ncc(C(=O)N2CCC(O)(CN3CCOCC3)C(C)(C)C2)cn1 (stereo unspecified)	?	28
COc1cc(-c2cc(C(=O)O)c3ccccc3n2)ccc1O	i	·
O=C(NC(C1CC1)C1CC1)c1ccc(Cl)cc1	i	·
SMILES	KDM5B inh	IP6K1 inhibitor
NC(=O)c1ccc(S(=O)(=O)N2CCN(c3nc(-c4cccnc4)nc4ccccc34)CC2)cc1	i	·
CCOc1ccc2c(=O)c(Oc3cccc(C)c3)coc2c1	i	·
OC[C@@H]1O[C@H](CNCc2cccc(Cl)c2)[C@H](N2CCN(c3ccc(F)cc3)CC2)[C@@H]1O	?	5
Cc1sc(NC(=O)c2cc3ccccc3o2)c(C#N)c1C	i	·
CC1(C)CCC[C@@]2(C)C1CCC1(C)OC(=O)C[C@@H]12 (stereo partly specified)	i	·
COC[C@@]12CN(Cc3ccc(C(=O)OC)cc3)C[C@@H]1C(C)(C)COc1ccc(OC)cc12	·	23
CCNC(=O)C1CCN(C(=O)c2ccc3nc(-c4ccccc4)cn3c2)C1 (stereo unspecified)	28µM*	-1
Cc1cc(F)ccc1Nc1ncncc1-c1nc(-c2ccccc2)no1	7.9µM*	-13
Cn1c(C(=O)NCCc2cnc[nH]2)nc2nc(-c3ccccc3)c(Cl)cc21	35µM*	12
COCCN1Cc2nc(-c3cc(F)cc(F)c3)ccc2OCC1=O	i	-7
COc1ccc2nc3n(c2c1)[C@@H](CNC(=O)C1CCOCC1)COC3	40µM*	1
COc1ccccc1-c1nc2cc(NC(=O)c3ccccc3Cl)ccc2o1	?	-10
CCc1ccc2c(c1)C(O)(c1c[nH]c3ccccc13)C(=O)N2 (stereo unspecified)	i	·
O=C(c1ccc(C(F)(F)F)cc1)N1CCC2(CC(c3cccc(C(F)(F)F)c3)=NO2)C1 (stereo unspecified)	?	1
CC12CCC(C/C1=N\O)C2(C)CBr (stereo unspecified)	i	·
COc1ccc(OC)c(CN2CCCn3nc(C)c(-c4ccccc4C(C)C)c32)c1	?	19
COC(=O)[C@@H]1Cc2c([nH]c3ccccc23)[C@H]2C[C@@H](NCCNC(C)=O)C[C@@H](c3ccccc3)N21	8.9µM*	-15
O=C(NC[C@H]1O[C@@H](CC(=O)N2CCN(c3ccccn3)CC2)[C@H](O)[C@@H]1O)Nc1cccc(F)c1	?	-4
Cn1ccc2cc(S(=O)(=O)N3CCCC(C(=O)NCc4ccccc4)C3)ccc21 (stereo unspecified)	i	-3
COc1ccccc1NC(=O)Nc1nc2cc(C)c(C)cc2s1	i	·
